The source made the active and inactive calls.

The text below walks through data of PubChem BioAssay.

For assay [1], the system named is Plasmodium falciparum Sir2 (PF13_0152, Sir2A). The assay can be described thus: Plasmodium falciparum Sir2A binding compounds – biochemical, small-molecule microarray, 635 nm fluorescence, primary screen (AID 1098).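 Further: score merges spot fluorescence intensity with its signal-to-noise ratio.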 As to conditions: fluorescence 635 nm, higher = more signal.
Assay [2] in a line: probe aDKK1 binding to arrayed compounds – biochemical, biotinylated probe, 635/667 nm fluorescence, primary screen (AID 1099).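 Further: score merges 667nm spot fluorescence with signal to noise across triplicate slides.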 To be noted: small-molecule microarray, higher = more signal.
Assay [3] is described as follows: probe aCHRDL2 binding to arrayed compounds – biochemical, biotinylated probe, 635/667 nm fluorescence, primary screen (AID 1100). To be noted: small-molecule microarray, higher = more signal.
The nature of assay [4]: change in splice reporter luminescence, either direction, cell-based, HEK293, spliceosome inhibition project, primary screen (AID 1101).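 Further: HEK293 cells carrying a splicing-competent luciferase reporter gene; test concentration not given here.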 As to conditions: HEK293 splicing luciferase reporter, 24 h, higher = more signal, called active from +8 up or from −8 down. Background: A reporter such as luciferase makes a cellular process visible.
Assay [5] addresses Fibroblast growth factor 10 (Homo sapiens) (UniProt O15520). Nature of the assay: compounds binding fibroblast growth factor 10 – biochemical, small-molecule microarray, 635 nm fluorescence, primary screen (AID 1102). As to conditions: FGF10 binding, fluorescence 635 nm, higher = more signal.
For assay [6], the system named is glycogen synthase kinase-3 (GSK3A per assay name; protocol says GSK3B). The assay can be described thus: compounds binding glycogen synthase kinase-3 – biochemical, small-molecule microarray, 635 nm fluorescence, GSK3A, primary screen (AID 1103). Further: the record names both GSK3A and GSK3B. As to conditions: fluorescence 635 nm, higher = more signal.
For assay [7], the target named is Epidermal growth factor receptor (Homo sapiens) (UniProt P00533). The assay can be described thus: compounds binding epidermal growth factor receptor – biochemical, small-molecule microarray, 635 nm fluorescence, primary screen (AID 1104).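 Further: score merges 667 nm emission intensity with spot signal to noise over triplicate slides.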 To be noted: EGFR binding, higher = more signal.
For assay [8], the target named is Follistatin-related protein 3 (Homo sapiens) (UniProt O95633). The assay can be described thus: compounds binding follistatin-related protein 3 – biochemical, small-molecule microarray, 635 nm fluorescence, primary screen (AID 1105).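 Further: score merges emission near 667 nm and signal to noise per printed spot across three slides.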 To be noted: FSTL3 binding, higher = more signal.
For assay [9], the target named is Dickkopf-related protein 1 (Homo sapiens) (UniProt O94907). Nature of the assay: small molecules binding DKK1 protein – biochemical, small-molecule microarray, 635 nm fluorescence scan, primary screen (AID 1106).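 Further: score merges emission near 667 nm with signal to noise over three replicate slides.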 To be noted: higher = more signal.
Assay [10] has as its system Inhibin beta A chain (activin A). Nature of the assay: small molecules binding activin A – biochemical, small-molecule microarray, 635 nm fluorescence scan, primary screen (AID 1107).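 Further: mouse activin A protein probed at 4.33 µg/mL on printed slides; score merges bound-protein fluorescence near 667 nm with spot signal-to-noise.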 As to conditions: INHBA, higher = more signal.
Assay [11] relates to Human papillomavirus type 1a protein E7 (residues 44-93). The assay can be described thus: small molecules binding HPV E7 44-93 – biochemical, small-molecule microarray, residues 44-93, 635 nm fluorescence, primary screen (AID 1108).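 Further: E7 fragment applied at 1 µg/mL in TBST for 1 h at 4 C; score combines spot fluorescence with its signal to noise ratio.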 To be noted: fluorescence 635 nm, higher = more signal.
Assay [12] in a line: hepatitis C replication reporter changes, two-sided – Huh7 cells, luciferase reporter, HCV replication inhibitor project, primary screen (AID 1109).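 Further: huh7 hepatoma cells harbouring a luciferase neomycin HCV replicon reporter; luciferase luminescence as measure of HCV replicon replication; test concentration not given here.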 To be noted: Huh7 HCV replicon luciferase reporter, 48 h; higher = more signal.
Assay [13] addresses Left-right determination factor 2 (Homo sapiens) (UniProt O00292). The assay can be described thus: small molecules binding LEFTY2 protein – biochemical, small-molecule microarray, 635 nm fluorescence scan, primary screen (AID 1110). To be noted: higher = more signal.
Assay [14] has as its target Calmodulin-1 (Homo sapiens) (UniProt P0DP23). Nature of the assay: small molecules binding calmodulin-1 with EGTA – biochemical, small-molecule microarray, Cy5-labelled CALM1, profiling panel (AID 1111).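 Further: labelled calmodulin applied in Tris saline Tween buffer holding calcium plus EGTA and DTT.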 As to conditions: Cy5-CALM1 binding fluorescence, higher = more signal.
For assay [15] the target is unchanged. The assay can be described thus: small molecules binding Ca-loaded calmodulin-1 – biochemical, small-molecule microarray, Cy5-labelled CALM1, plus calcium, artefact control for SMM control-protein annotation, profiling panel (AID 1112).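 Further: score merges spot fluorescence with signal to noise from triplicate slides.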 To be noted: Cy5-CALM1 binding fluorescence, higher = more signal.
Assay [16] is described as follows: probe aWnt5a binding to arrayed compounds – biochemical, biotinylated probe, 635/667 nm fluorescence, primary screen (AID 1113).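 Further: score merges 667 nm fluorescence intensity with signal-to-noise per printed feature.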 As to conditions: small-molecule microarray, higher = more signal.
A short description of assay [17]: probe aShh binding to arrayed compounds – biochemical, biotinylated probe, 635/667 nm fluorescence, primary screen (AID 1114).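 Further: probe is biotin-labelled aShh protein from a stem cell growth factor screen; measures binding of labelled protein to compounds printed on the slide; score merges feature fluorescence at 667 nm with signal-to-noise.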 To be noted: small-molecule microarray, higher = more signal.
Assay [18] is described as follows: probe aNog binding to arrayed compounds – biochemical, biotinylated probe, 635/667 nm fluorescence, primary screen (AID 1115).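 Further: probe is biotinylated aNog protein used at 0.15 µg/mL for 1 h at 4 C; z-score combines 667 nm fluorescence of each spot with its signal to noise.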 To be noted: small-molecule microarray, higher = more signal.
Assay [19] has as its target Torsin-1A-interacting protein 1 (Homo sapiens) (UniProt Q5JTV8). Nature of the assay: compound microarray binding of lysate hLAP1 – cell lysate, small-molecule microarray, COS7 lysate, 635/667 nm fluorescence, primary screen (AID 1116). To be noted: 635 nm fluorescence, higher = more signal.
Assay [20] has as its target Alpha-bungarotoxin (Bungarus multicinctus) (UniProt P60615). Nature of the assay: compounds binding labelled alpha-BTX control protein – biochemical, small-molecule microarray, Alexa647 label, 635/667 nm fluorescence, artefact control for SMM control protein annotation, profiling panel (AID 1117). As to conditions: alpha-BTX-A647 binding fluorescence, higher = more signal.

Dickkopf-related protein 1 (Homo sapiens), sequence (O94907 whole entry, looked up): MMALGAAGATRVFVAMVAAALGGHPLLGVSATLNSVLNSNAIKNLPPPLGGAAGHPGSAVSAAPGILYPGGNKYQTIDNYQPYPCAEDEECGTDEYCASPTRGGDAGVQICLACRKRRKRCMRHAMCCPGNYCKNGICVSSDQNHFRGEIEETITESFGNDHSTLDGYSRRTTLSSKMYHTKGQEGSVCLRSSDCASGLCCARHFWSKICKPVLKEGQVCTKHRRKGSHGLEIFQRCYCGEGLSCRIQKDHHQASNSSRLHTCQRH
Left-right determination factor 2 (Homo sapiens), sequence (O00292 whole entry, looked up): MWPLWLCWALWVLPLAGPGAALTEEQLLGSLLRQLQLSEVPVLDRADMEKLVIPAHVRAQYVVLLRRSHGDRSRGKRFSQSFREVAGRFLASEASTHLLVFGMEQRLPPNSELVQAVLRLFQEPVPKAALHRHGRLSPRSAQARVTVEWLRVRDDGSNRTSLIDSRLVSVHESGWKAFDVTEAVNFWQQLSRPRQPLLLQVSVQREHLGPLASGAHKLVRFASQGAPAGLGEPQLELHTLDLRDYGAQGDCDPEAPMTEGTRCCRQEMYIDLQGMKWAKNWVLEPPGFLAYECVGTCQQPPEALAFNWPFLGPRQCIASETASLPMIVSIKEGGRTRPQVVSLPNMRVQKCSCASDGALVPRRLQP
Follistatin-related protein 3 (Homo sapiens), sequence (O95633 whole entry, looked up): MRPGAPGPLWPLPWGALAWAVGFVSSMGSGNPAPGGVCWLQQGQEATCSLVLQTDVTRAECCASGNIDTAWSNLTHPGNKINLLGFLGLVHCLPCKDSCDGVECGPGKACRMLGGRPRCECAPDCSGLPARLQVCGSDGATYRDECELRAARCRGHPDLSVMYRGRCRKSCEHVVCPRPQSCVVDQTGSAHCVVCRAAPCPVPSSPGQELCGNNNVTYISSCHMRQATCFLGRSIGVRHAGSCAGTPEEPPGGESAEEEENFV
Alpha-bungarotoxin (Bungarus multicinctus), sequence (P60615 whole entry, looked up): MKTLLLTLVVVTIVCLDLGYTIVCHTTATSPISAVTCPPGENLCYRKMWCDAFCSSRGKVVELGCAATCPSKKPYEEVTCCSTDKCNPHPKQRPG
Fibroblast growth factor 10 (Homo sapiens), sequence (O15520 whole entry, looked up): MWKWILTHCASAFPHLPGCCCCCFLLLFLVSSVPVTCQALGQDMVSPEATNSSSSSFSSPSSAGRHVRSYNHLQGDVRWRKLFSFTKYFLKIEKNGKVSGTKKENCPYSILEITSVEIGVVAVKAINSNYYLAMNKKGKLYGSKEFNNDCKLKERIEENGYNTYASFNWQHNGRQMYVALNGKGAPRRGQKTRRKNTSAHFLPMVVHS
Epidermal growth factor receptor (Homo sapiens), sequence (P00533 whole entry, looked up): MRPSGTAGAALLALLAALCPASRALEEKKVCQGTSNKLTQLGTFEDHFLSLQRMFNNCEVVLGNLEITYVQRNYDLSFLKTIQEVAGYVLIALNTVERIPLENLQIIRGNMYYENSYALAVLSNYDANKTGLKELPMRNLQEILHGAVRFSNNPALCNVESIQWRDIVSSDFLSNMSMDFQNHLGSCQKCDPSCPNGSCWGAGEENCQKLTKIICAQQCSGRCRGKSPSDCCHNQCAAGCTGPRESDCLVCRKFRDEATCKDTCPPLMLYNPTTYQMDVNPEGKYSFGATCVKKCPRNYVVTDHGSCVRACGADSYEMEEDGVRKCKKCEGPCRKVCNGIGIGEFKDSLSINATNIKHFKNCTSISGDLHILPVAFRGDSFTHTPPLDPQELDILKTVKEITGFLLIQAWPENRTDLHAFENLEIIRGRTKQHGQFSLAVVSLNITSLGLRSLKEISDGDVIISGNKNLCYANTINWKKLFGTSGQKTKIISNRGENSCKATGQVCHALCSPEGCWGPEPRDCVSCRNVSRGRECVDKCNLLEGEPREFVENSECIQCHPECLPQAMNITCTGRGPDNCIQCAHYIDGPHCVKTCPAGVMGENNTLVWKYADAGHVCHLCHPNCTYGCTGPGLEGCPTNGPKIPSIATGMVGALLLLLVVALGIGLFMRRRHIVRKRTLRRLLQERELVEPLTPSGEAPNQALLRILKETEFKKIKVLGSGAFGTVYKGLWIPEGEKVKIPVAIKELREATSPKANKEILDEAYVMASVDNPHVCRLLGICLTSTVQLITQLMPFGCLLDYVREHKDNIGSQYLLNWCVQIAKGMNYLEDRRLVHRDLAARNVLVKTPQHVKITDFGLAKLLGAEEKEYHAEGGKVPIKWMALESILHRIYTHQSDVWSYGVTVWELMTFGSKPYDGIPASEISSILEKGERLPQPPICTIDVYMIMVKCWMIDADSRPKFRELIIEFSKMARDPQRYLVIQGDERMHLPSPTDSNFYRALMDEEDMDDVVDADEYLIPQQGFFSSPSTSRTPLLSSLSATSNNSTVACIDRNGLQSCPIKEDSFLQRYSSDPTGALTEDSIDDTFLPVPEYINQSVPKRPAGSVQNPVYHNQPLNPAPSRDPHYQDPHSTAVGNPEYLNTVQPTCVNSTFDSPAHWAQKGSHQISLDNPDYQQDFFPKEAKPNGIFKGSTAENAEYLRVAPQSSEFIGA
Torsin-1A-interacting protein 1 (Homo sapiens), sequence (Q5JTV8 whole entry, looked up): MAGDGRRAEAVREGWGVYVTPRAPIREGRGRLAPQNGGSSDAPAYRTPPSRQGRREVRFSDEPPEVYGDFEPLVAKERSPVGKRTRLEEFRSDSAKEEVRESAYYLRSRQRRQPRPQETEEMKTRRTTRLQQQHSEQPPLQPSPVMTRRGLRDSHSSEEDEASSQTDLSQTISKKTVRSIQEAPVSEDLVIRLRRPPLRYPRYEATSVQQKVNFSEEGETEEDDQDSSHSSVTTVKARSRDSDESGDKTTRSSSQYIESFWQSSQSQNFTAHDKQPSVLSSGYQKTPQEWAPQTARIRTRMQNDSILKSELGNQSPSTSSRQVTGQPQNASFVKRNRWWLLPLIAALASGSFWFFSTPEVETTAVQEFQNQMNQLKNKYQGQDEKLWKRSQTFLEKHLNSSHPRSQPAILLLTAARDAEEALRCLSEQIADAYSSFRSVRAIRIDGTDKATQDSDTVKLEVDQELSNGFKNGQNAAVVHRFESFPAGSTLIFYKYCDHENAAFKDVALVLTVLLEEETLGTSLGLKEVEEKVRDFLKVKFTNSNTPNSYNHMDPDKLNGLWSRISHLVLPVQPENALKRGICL

Regarding `C=CCOC(=O)[C@@H]1[C@H]2C(=O)O[C@H](c3ccccc3)[C@H](c3ccccc3)N2[C@H](c2ccc(OCCOC(=O)[C@@H]3C[C@@H]4C(=O)N[C@@H](CCCC[N+](C)(C)C)C(=O)N4[C@@H]3c3cccc(OCCO)c3)cc2)[C@@]12C(=O)Nc1ccc(I)cc12`, the composite z-score in assay [1] was found to be 1.09; in [2], 0.0616; in assay [3] it was 0.0011; in [5] it was 0.591; in assay [6], 1.19; in assay [7] it was 0.779. The composite z-score stood at 1.25 in [8]; 0.985 in assay [9]; 0.195 in assay [10]; 0.741 in assay [11]; 0.692 in assay [13]; 1.02 in assay [14]. For the same compound, the composite z-score in [15] is 0.0416; in assay [16], -0.0512; in assay [17], -0.0146; in assay [18], 0.886; in [19], 0.897; in assay [20] it was 1.59. For the same compound, the z-score in assay [4] was -0.874 (inactive); in assay [12], -2.48.

Turning to `C[C@@]1([C@@H](NC(=O)c2ccccc2)c2ccc(-c3ccccc3)cc2)C[C@H]1C1CCCCC1`, the composite z-score was -0.443 in assay [1]; 1.18 in assay [2]; 1.26 in assay [3]; -0.145 in assay [5]; -0.82 in assay [6]; -0.573 in assay [7]. Also, the composite z-score in assay [8] is -0.503; in [9], -0.932; in assay [10], 1.09; in assay [11] it was -0.752; in assay [13] it was -0.535; in [14], 1.32. For the same compound, the composite z-score in assay [15] is 1.19; in [16] it was -0.006; in [17] it was -0.353; in [18], 0.18; in [19] it was 0.294; in assay [20], -0.272. The results for the z-score in assay [4] and in assay [12] were 0.665 (inactive) and 0.602, respectively.

Consider `CS(=O)(=O)CCOC(=O)C1=CC(CCCO)=CC(c2ccc(CN3CCCC3)cc2)N(Cc2cc3c(cc2Br)OCO3)C=C1C(=O)OCCS(C)(=O)=O` (stereo not given), for which the composite z-score in assay [1] turned out to be 1.52; in [2], 0.525; in assay [3], 0.555; in assay [5], 1.2; in [6] it was 1.27; in assay [7] it was 0.422. In addition, the composite z-score in assay [8] is 0.634; in assay [9] it was 0.232; in [10], 1.29; in assay [11], 0.981; in assay [13], 0.538; in assay [14], 1.33. The composite z-score in assay [15] amounted to 0.484; in assay [16], 0.0765; in [17] it was 0.171; in assay [18] it was 1.27; in assay [19], 2.44; in [20], 1.62. In addition, the z-score was -0.9 (inactive) in assay [4] and -2.33 in assay [12].

Regarding `O=C1OCCC/C=C\[C@H]2OC34C=CCN(CCN5CCOCC5)C(=O)[C@H]3N(CCCO)C(=O)[C@@H]4C12` (stereo not given in full), the composite z-score is 1.37 in assay [1]; -0.199 in assay [2]; 0.0663 in [3]; 0.0487 in [5]; -0.0632 in assay [6]; -0.708 in [7]. The composite z-score in assay [8] is -0.621; in assay [9], -0.298; in [10] it was 0.576; in [11] it was -0.941; in assay [13], -0.27; in assay [14], -1.01. Moreover, the composite z-score in [15] is -0.147; in [16], -0.18; in [17] it was -0.26; in assay [18], -0.23; in [19] it was 1.05; in assay [20], 1.19. For the same compound, the z-score in assay [4] is 0.106 (inactive); in assay [12] it was -0.61.

In the case of `[N-]=[N+]=NCc1ccccc1[C@H]1OC(c2ccc(OCCCO)cc2)=N[C@@]1(Cc1ccccc1)C(=O)NCc1ccccc1`, the composite z-score in assay [1] was determined as 0.173; in [2], 0.646; in [3], 0.894; in assay [5] it was 0.672; in assay [6], 1.27; in assay [7], 0.169. For the same compound, the composite z-score in assay [8] was 0.231; in assay [9], -0.238; in assay [10], -0.151; in assay [11], 0.296; in assay [13], 0.0739; in assay [14] it was 1.45. Further, the composite z-score in [15] was 0.727; in assay [16], 0.075; in [17], 0.22; in [18], 0.683; in [19] it was 0.881; in assay [20] it was 0.761. Besides, the z-score in [4] is 1.09 (inactive); in assay [12] it was -2.19.
